Values joined by “and” are separate entries in the source; they are usually repeats but may differ in a detail not shown here. Equal entries are not always repeated. A structure can be active in one record and inactive in another. Active and inactive are the calls of the source. How the source made its calls: active means hit-call score of the fitted dose curve at least 0.9, where 1 is the maximum; inactive means score below 0.9.
These compounds were tested against Aryl hydrocarbon receptor (Homo sapiens) (UniProt P35869) (assay: ATG_Ahr_CIS: Attagene CIS-FACTORIAL HepG2 Assay for human Aryl Hydrocarbon Receptor (Ahr) (AID 2282930)). Settings: HepG2 AhR cis-factorial reporter transcription; actives raise or lower the signal.
Chain of Aryl hydrocarbon receptor (Homo sapiens) (P35869 whole entry, looked up): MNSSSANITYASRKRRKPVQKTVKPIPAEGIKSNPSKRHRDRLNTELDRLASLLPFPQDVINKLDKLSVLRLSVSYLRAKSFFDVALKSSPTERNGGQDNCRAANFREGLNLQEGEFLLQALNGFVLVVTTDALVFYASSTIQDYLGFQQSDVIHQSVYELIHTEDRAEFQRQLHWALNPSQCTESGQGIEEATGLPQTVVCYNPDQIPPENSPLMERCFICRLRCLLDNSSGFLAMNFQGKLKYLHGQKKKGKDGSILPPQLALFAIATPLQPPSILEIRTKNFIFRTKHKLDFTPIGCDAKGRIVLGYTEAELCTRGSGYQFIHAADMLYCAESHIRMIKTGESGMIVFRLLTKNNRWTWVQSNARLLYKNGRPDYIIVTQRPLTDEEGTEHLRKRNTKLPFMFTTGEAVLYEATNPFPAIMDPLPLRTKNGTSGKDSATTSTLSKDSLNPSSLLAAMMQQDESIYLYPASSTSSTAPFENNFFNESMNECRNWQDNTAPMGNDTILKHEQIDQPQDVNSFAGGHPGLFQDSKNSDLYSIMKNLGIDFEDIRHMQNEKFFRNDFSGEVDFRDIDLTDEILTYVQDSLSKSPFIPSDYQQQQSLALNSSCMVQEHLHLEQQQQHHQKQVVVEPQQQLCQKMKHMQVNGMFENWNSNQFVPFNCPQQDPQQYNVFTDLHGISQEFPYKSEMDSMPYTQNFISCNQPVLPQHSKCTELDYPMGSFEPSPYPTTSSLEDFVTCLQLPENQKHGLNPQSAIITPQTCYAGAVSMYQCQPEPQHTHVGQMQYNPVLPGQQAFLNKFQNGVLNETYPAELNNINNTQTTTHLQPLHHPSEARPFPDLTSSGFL
Procedure: ATG_CIS is a cell-based, multiplexed-readout assay that uses HepG2, a human liver cell line, with measurements taken at 24 hours after chemical dosing in a 24-well plate.ATG_Ahr_CIS is one of 52 assay component(s) measured or calculated from the ATG_CIS assay. It is designed to make measurements of mRNA induction, a form of inducible reporter, as detected with fluorescence intensity signals by Reverse transcription polymerase chain reaction (RT-PCR) and Capillary electrophoresis technology.Data from the assay component ATG_Ahr_CIS was analyzed into 1 assay endpoint. This assay endpoint, ATG_Ahr_CIS, was analyzed with bidirectional fitting relative to DMSO as the negative control and baseline of activity. Using a type of inducible reporter, measures of mRNA for gain or loss-of-signal activity can be used to understand the reporter gene at the transcription factor-level as they relate to the gene AHR. Furthermore, this assay endpoint can be referred to as a primary readout, because this assay has produced multiple assay endpoints where this one serves a reporter gene function. To generalize the intended target to other relatable targets, this assay endpoint is annotated to the dna binding intended target family, where the subfamily is basic helix-loop-helix protein.
Human liver HepG2 cells are transiently transfected with multiple reporter transcription units (MRTUs) in 6-well plates using FuGene 6 reagent (Roche; 3 ml FuGene/1 mg DNA). The MRTU constructs are regulated by a cis-regulating element (promoter). […] A major difference between the CIS and TRANS system is that in CIS activities of endogenous TFs are measured, whereas the TRANS assay evaluates changes in activities of exogenous, chimeric NR-Gal4 proteins. […] At the end of 24 hour incubation, total RNA was isolated using TriZol reagent (Invitrogen). The isolated RNA is then reverse-transcribed using oligo(dT) primer and Mo-MLV reverse transcriptase (Invitrogen) with DNAse I (Ambion) treatment for 30 min. The one-tenth of the produced cDNA was amplified by PCR using Taq DNA polymerase (Invitrogen) and two reporter sequence-specific primers. The PCR products were fluorescently labeled by primer extension with 6-arboxyfluorescein (6-FAM) 5'-labeled reporter sequence-specific primer (2 min at 95 C, 20 s at 68 C and 10 min at 72 C) and these products were digested with 5U of HpaI (New England Biolabs) for 2h at 37 C. […] The raw capillary electrophoresis data was processed using Attagraph software (Attagene).

Row | Compound | outcome | AC50
1 | CCC(=O)O[C@H]1CC[C@H]2[C@@H]3CCC4=CC(=O)CC[C@]4(C)[C@H]3CC[C@]12C | inactive | 38.6 µM (active)
2 | CCC(C)(c1ccc(O)cc1)c1ccc(O)cc1 | inactive | 58.9 µM (active)
3 | Sc1ccccc1 | inactive | –
4 | O=C(O)C(F)(F)C(F)(F)C(F)(F)C(F)(F)C(F)(F)F | inactive | –
5 | OCC(O)CO | inactive | 33.3 µM (active)
6 | C1CC2OC2CC1C1CO1 (stereo not given) | – | 81.5 µM (active)
7 | O=C(N[C@H]1CN2CCC1CC2)c1cc2ccoc2cn1 | inactive | –
8 | O=S(=O)(O)C(F)(F)C(F)(F)C(F)(F)C(F)(F)C(F)(F)C(F)(F)F | inactive | –
9 | Cc1cccc([N+](=O)[O-])c1 | inactive | –
10 | O=NN(c1ccccc1)c1ccccc1 | inactive | –
11 | CC#Cc1cc(C)nc(Nc2ccccc2)n1 | – | 23 µM (active)
12 | CCCCCCCCOC(=O)c1ccccc1C(=O)OCCCCCCCC | inactive | –
13 | ClC1=C(Cl)[C@]2(Cl)[C@@H]3[C@H]4C[C@H]([C@@H]5O[C@H]45)[C@@H]3[C@@]1(Cl)C2(Cl)Cl | inactive | –
14 | CCOCCOC(C)=O | inactive | –
15 | CCCCCCCCCC[N+](C)(C)CCCCCCCCCC | inactive | –
16 | O=S(=O)(O)C(F)(F)C(F)(F)C(F)(F)C(F)(F)F | inactive | 110 µM (active)
17 | Cc1cc(O)ccc1Cl | inactive | –

Row | Compound | outcome | AC50
18 | CCCCCCOC(=O)c1ccccc1C(=O)OCCCCCC | inactive | –
19 | C[C@]12CCC(=O)C=C1CC[C@@H]1[C@@H]2CC[C@@]2(C)[C@H]1CC[C@]2(C)O | inactive | –
20 | CCCCCCCCCc1ccc(O)cc1 | inactive | –
21 | Oc1ccc(C(c2ccc(O)cc2)(C(F)(F)F)C(F)(F)F)cc1 | inactive | 11.1 µM (active) and 5.94 µM (active) and 13.3 µM (active)
22 | COc1ccc(O)c(C(C)(C)C)c1 | inactive | –
23 | CC(C)(O)C(=O)Nc1ccc([N+](=O)[O-])c(C(F)(F)F)c1 | inactive | –
24 | Clc1ccc(Cl)cc1 | inactive | –
25 | CC(C)C(=O)OCC(C)(C)C(OC(=O)C(C)C)C(C)C (stereo not given) | – | 69 µM (active)
26 | ClC1=C(Cl)[C@]2(Cl)[C@@H]3[C@@H]4C[C@@H]([C@H]5O[C@@H]45)[C@@H]3[C@@]1(Cl)C2(Cl)Cl | inactive | –
27 | CC1=C2C[C@H]3[C@@H](CC=C4C[C@@H](O)CC[C@@]43C)[C@@H]2CC[C@]12O[C@@H]1C[C@H](C)CN[C@H]1[C@H]2C | inactive | –
28 | Oc1ccc(Cl)cc1Cl | inactive | –
29 | CN(C)c1nc(=O)n(C2CCCCC2)c(=O)n1C | inactive | –
30 | CCCN(CCC)N=O | inactive | –
31 | C[C@]12CCC(=O)C=C1CC[C@@H]1[C@@H]2CC[C@]2(C)C(=O)CC[C@@H]12 | inactive | 49.8 µM (active)
32 | ClC(Cl)=C(c1ccc(Cl)cc1)c1ccc(Cl)cc1 | inactive | 19.8 µM (active) and 122 µM (active)
33 | c1ccc(-c2ccccc2)cc1 | inactive | –

Reference: PubChem BioAssay (EPA / NIEHS)
